# According to PubChem BioAssay (Tox21):
# Values joined by “and” are separate entries in the source; they are usually repeats but may differ in a detail not shown here. Identical values can stand only once. Results filed as inconclusive are left out. Entries that show only a call come without a potency. Some compounds were tested as several samples or in several runs, with calls that do not always agree. Active and inactive are the calls of the source. Unless noted, calls come from the whole dose curve; as a rule, active = well fitted curve in the direction sought with a large enough effect in the repeat runs; inconclusive = weak or mixed curves; inactive = no such curve, though single readings can be large; an effect the other way counts as inactive or inconclusive.
# What was measured:
# [1] = qHTS assay to identify small molecule agonists of the estrogen receptor alpha (ER-alpha) signaling pathway in the presence of an antagonist - cell viability counter screen (AID 1259386);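 note: cells exposed to compounds for 22 h at 37 °C before the viability read; nearly all actives have a fitted effect of over 30% in size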; note: potency is the fitted concentration of half-maximal effect
# Procedure, shortened: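 The test measures whether compounds kill ER-alpha reporter cells (VM7Luc4E2) under antagonist co-treatment (ICI-182,780, 10.0nM). Fluorescence from CellTiter-Fluor is read after a 22hr exposure.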
# [2] = biological target: Progesterone receptor (Homo sapiens) (UniProt P06401); assay: qHTS assay to identify small molecule agonists of the progesterone receptor (PR) signaling pathway (AID 1346784; calls by dose curve; note: nearly all actives have a fitted effect of over 30% in size; note: potency is the fitted concentration of half-maximal effect)
# Chain of Progesterone receptor (Homo sapiens) (P06401 whole entry, looked up): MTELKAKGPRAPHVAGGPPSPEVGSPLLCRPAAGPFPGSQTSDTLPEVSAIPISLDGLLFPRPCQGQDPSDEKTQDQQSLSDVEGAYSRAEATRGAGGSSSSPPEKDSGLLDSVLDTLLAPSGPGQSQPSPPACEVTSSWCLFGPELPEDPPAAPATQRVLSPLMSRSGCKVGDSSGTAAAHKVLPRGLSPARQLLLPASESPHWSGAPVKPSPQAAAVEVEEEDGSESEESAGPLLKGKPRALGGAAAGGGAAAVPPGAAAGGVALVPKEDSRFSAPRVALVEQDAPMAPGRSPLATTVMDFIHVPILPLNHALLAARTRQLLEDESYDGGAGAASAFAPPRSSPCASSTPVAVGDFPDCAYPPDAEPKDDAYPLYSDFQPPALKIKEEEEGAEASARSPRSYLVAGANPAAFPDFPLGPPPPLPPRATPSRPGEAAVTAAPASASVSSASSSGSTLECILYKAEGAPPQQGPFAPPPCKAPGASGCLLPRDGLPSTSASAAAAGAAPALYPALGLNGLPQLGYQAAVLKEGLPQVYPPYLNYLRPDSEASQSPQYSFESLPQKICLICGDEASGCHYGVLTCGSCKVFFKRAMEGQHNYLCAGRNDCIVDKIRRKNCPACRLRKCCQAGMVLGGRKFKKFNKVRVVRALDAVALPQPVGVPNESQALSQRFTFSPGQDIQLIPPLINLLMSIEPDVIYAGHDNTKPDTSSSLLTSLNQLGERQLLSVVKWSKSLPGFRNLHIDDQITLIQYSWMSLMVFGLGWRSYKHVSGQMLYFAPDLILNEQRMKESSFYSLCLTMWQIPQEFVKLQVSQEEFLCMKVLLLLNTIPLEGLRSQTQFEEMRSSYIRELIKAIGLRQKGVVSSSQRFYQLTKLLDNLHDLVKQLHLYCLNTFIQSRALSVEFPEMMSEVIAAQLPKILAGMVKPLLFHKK
# Procedure, shortened: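 Agonist qHTS: compounds pinned onto 3,000 PR-UAS-bla HEK 293T cells per well in charcoal-stripped serum medium, 16hr at 37C, then beta-lactamase activity measured by LiveBLAzer FRET fluorescence after 2 hours at room temperature.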
# [3] = biological target: Progesterone receptor (Homo sapiens) (UniProt P06401); assay: qHTS assay to identify small molecule antagonists of the progesterone receptor (PR) signaling pathway (AID 1346795; active = well fitted inhibition curve with a large enough effect in the signal ratio in the repeat runs, not every such curve was filed as active; the % refers to the signal ratio; note: potency is the fitted concentration of half-maximal effect)
# Procedure, shortened: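 Antagonist mode with agonist R5020 at 1 nM final and 16 hr incubation at 37C. Reporter was beta-lactamase driven by UAS in HEK293T (PR-UAS-bla), 2% charcoal-stripped serum; signal from LiveBLAzer FRET substrate, 2 hr at room temperature.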
# [4] = qHTS assay to identify small molecule antagonists of the progesterone receptor (PR) signaling pathway - cell viability counter screen (AID 1346798); note: series mostly up to about 92 µM; nearly all actives have a fitted effect of over 50% in size
# Procedure, shortened: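 Cytotoxicity read as CellTiter-Glo luminescence (30 min, room temperature) in the same wells as the beta-lactamase readout. HEK293T PR-UAS-bla cells in charcoal-stripped 2% FBS received compound and R5020, then 16 h at 37C, 5% CO2.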
# [5] = qHTS assay to identify small molecule antagonists of the TGF-beta/Smad signaling pathway - cell viability counter screen (AID 1346824); note: nearly all actives have a fitted effect of over 50% in size
# Procedure, shortened: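 Cytotoxicity counter-screen run in the same wells as the beta-lactamase Smad reporter read: CellTiter-Glo luminescence after 30 min at room temperature. HEK 293T SBE-bla cells had 5 hr compound exposure at 37 C with TGF-beta1 (0.25 ng/mL stock).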
# [6] = qHTS assay to identify small molecule agonists of the TGF-beta/Smad signaling pathway - cell viability counter screen (AID 1346829); note: top concentration of the series differs between compounds; nearly all actives have a fitted effect of over 45% in size
# Procedure, shortened: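 SBE-bla HEK 293T cells plated overnight, compound exposure 5 hr at 37 C. Viability read in the same wells by CellTiter-Glo luminescence after 30 min at room temperature, following the beta-lactamase read.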
# [7] = qHTS assay to identify small molecule agonists of the TGF-beta/Smad signaling pathway (AID 1346859; active = well fitted activation curve with a large enough effect in the signal ratio in the repeat runs, not every such curve was filed as active; the % refers to the signal ratio; note: series mostly up to about 77 µM)
# Procedure, shortened: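 Fluorescence (ex 405 nm; em 460 and 530 nm) was read 2 h after LiveBLAzer FRET substrate at RT. The preceding compound treatment of overnight-plated SBE-bla HEK293T cells lasted 5 h at 37 C.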
# [8] = biological target: Thyrotropin-releasing hormone receptor (Homo sapiens) (UniProt P34981); assay: qHTS assay to identify small molecule antagonists of the thyrotropin-releasing hormone receptor (TRHR) signaling pathway (AID 1346877; active = well fitted inhibition curve with a large enough effect in the repeat runs, not every such curve was filed as active; note: series mostly up to about 51 µM)
# Chain of Thyrotropin-releasing hormone receptor (Homo sapiens) (P34981 whole entry, looked up): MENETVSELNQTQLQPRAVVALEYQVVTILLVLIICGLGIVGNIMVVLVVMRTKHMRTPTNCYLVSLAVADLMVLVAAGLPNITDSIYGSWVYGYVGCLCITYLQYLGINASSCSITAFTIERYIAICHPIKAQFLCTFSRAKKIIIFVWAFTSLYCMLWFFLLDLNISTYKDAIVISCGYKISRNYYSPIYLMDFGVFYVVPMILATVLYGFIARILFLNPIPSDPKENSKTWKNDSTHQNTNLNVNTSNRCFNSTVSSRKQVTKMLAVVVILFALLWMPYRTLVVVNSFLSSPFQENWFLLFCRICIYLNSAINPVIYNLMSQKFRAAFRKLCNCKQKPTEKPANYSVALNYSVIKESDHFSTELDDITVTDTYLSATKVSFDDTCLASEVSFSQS
# Procedure, shortened: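 Overnight-plated (18 h, 37 °C) HEK293 cells expressing TRHR were dye-loaded 2 h, treated with compound, then stimulated with TRH at 1 nM final. Fluorescence intensity was captured every second for 3 min.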
# [9] = biological target: Thyrotropin-releasing hormone receptor (Homo sapiens) (UniProt P34981); assay: qHTS assay to identify small molecule agonists of the thyrotropin-releasing hormone receptor (TRHR) signaling pathway (AID 1346891; calls by dose curve; note: potency is the fitted concentration of half-maximal effect; for activation: series mostly up to about 58 µM)
# Procedure, shortened: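 Agonist-mode intracellular calcium readout: kinetic fluorescence over 3 min at 1 s intervals after compound addition to TRHR-HEK293 cells (18 h seeded, 2 h dye-loaded at 37 C). Fifteen concentrations, triplicates.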
# [10] = qHTS assay to identify small molecule agonists of the progesterone receptor (PR) signaling pathway - cell viability counter screen (AID 1346799; calls by dose curve; note: nearly all actives have a fitted effect of over 45% in size; note: potency is the fitted concentration of half-maximal effect)
# Procedure, shortened: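 Cytotoxicity measured by CellTiter-Glo luminescence (30 min, RT) in the same wells as the PR beta-lactamase agonist read. Those HEK293T cells had 16 h compound treatment at 37 C in 2% charcoal-stripped FBS medium.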
Structure (SMILES),Potency [1],Potency [2],Potency [3],Potency [4],Potency [5],Potency [6],outcome [7],outcome [8],Potency [9],Potency [10]
CO[C@H]1C=CO[C@@]2(C)Oc3c(C)c(O)c4c(O)c(c(/C=N/N5CCN(C)CC5)c(O)c4c3C2=O)NC(=O)/C(C)=C\C=C[C@H](C)[C@H](O)[C@@H](C)[C@@H](O)[C@@H](C)[C@H](OC(C)=O)[C@@H]1C,27.4 µM (active) and 31 µM (active) and 23.7 µM (active),inactive,inactive,inactive,inactive,inactive,inactive,inactive,inactive,–
NCCNc1cccc2ccccc12,inactive,inactive,inactive,–,inactive,inactive,inactive,inactive,inactive,–
COc1cc(O)c(C(=O)c2ccccc2)cc1S(=O)(=O)O,inactive,inactive,inactive,inactive,inactive,inactive,inactive,inactive,inactive,–
c1ccc2[nH]c(-c3cscn3)nc2c1,–,inactive,inactive,inactive,inactive,inactive,inactive,inactive,inactive,inactive
C=CCOC(=O)CC(C)C,–,inactive,inactive,inactive,inactive,inactive,inactive,inactive,inactive,inactive
CN(C)C=O,inactive,inactive,inactive,inactive,inactive,inactive,inactive,inactive,inactive,–
COC(=O)c1ccc(O)cc1,inactive,inactive,inactive,inactive,inactive,inactive,inactive,inactive,inactive,–
NC(=O)OCC(COC(N)=O)c1ccccc1,–,inactive,inactive,inactive,inactive,inactive,inactive,inactive,inactive,inactive
O=C(O)Cc1cccc2ccccc12,inactive,inactive and 1.37 µM (active),inactive,–,inactive,inactive,inactive,inactive,inactive,inactive and 21.7 µM (active)
CCCCOCCOCCSC#N,inactive,–,–,inactive,inactive,inactive,inactive,inactive,inactive,–
CC(C)CC(C)CC(O)CC(C)C (stereo not given),inactive,inactive,inactive,inactive,inactive,inactive,inactive,inactive,inactive,–
CCN(CC)CCOC(=O)c1ccc(N)cc1,–,inactive,inactive,inactive,inactive,inactive,inactive,inactive,inactive,inactive
COC(=O)c1ccc(C=O)cc1,–,inactive,inactive,inactive,inactive,inactive,inactive,–,–,inactive
CC1(C)O[C@@H]2[C@@H](CO[C@@]3(COS(N)(=O)=O)OC(C)(C)O[C@@H]23)O1,–,inactive,inactive,inactive,inactive,inactive,inactive,inactive,inactive,inactive
NC(N)=NC(N)=NCCc1ccccc1,inactive,inactive,inactive,–,inactive,inactive,inactive,–,–,–
CC1=NN(c2ccccc2)C(=O)C1,inactive,inactive,inactive,inactive,inactive,inactive,inactive,inactive,inactive,–
C[C@]12CC[C@@H]3c4ccc(O)cc4CC[C@H]3[C@@H]1CCC2=O,inactive,inactive,–,inactive,inactive,inactive,inactive,inactive,inactive,inactive
C[C@]12CC[C@@H]3c4ccc(O)cc4C[C@@H](CCCCCCCCCS(=O)CCCC(F)(F)C(F)(F)F)[C@H]3[C@@H]1CC[C@@H]2O (stereo not given in full),–,inactive,1.72 µM (active),inactive,inactive,inactive,inactive,inactive,inactive,inactive
CCCCCCCCCCCCCC(=O)OC(C)C,–,inactive,inactive,inactive,inactive,inactive,inactive,–,–,–
Cn1cnc2c1c(=O)[nH]c(=O)n2C,–,inactive,inactive,inactive,inactive,inactive,inactive,inactive,inactive,–
C#C[C@]1(O)CC[C@H]2[C@@H]3CCc4cc(O)ccc4[C@H]3CC[C@@]21C,–,0.271 µM (active),–,–,inactive,inactive,inactive,inactive,inactive,–
N[C@@H](Cc1c[nH]c2ccccc12)C(=O)O,–,inactive,inactive,inactive,inactive,inactive,inactive,inactive,inactive,–
COc1ccc(O)cc1,–,inactive,inactive,inactive,inactive,inactive,inactive,inactive,inactive,–
O=C1OC(c2ccc(O)cc2)(c2ccc(O)cc2)c2ccccc21,–,inactive,24.3 µM (active),inactive,inactive,inactive,inactive,–,–,–

Structure (SMILES),Potency [1],Potency [2],Potency [3],Potency [4],Potency [5],Potency [6],outcome [7],outcome [8],Potency [9],Potency [10]
C=C(C)OC(C)=O,–,inactive,inactive,inactive,inactive,inactive,inactive,inactive,inactive,–
CCOCCO,–,inactive,inactive,inactive,inactive,inactive,inactive,inactive,inactive,–
CC(O)COc1ccccc1 (stereo not given),–,inactive,inactive,inactive,inactive,inactive,inactive,–,–,–
Cc1c(N(C)CS(=O)(=O)O)c(=O)n(-c2ccccc2)n1C,–,inactive,inactive,inactive,inactive,inactive,inactive,inactive,inactive,–
NC(=O)c1ccc([N+](=O)[O-])cc1Cl,–,inactive,inactive,inactive,inactive,inactive,inactive,inactive,inactive,–
CCCCCCCC(=O)OCC(O)CO (stereo not given),–,inactive,inactive,inactive,inactive,inactive,inactive,inactive,inactive,–
CCn1cc(C(=O)O)c(=O)c2ccc(C)nc21,–,inactive,inactive,inactive,inactive,inactive,inactive,inactive,inactive,–
Oc1cccc(O)c1,–,inactive,inactive,inactive,inactive,inactive,inactive,–,–,–
COCCOCCOC,–,inactive,inactive,inactive,inactive,inactive,inactive,inactive,inactive,–
CC(=O)CCC(C)C,–,inactive,inactive,inactive,inactive,inactive,inactive,inactive,inactive and 17.4 µM (active),–
COCC(C)N (stereo not given),–,–,–,inactive,inactive,inactive,inactive,inactive,inactive,–
Cc1cccc(C)c1O,–,inactive,inactive,inactive,inactive,inactive,inactive,inactive,inactive,–
C[C@]12C[C@H](O)[C@H]3[C@@H](CCC4=CC(=O)CC[C@@]43C)[C@@H]1CC[C@@H]2C(=O)CO,–,0.971 µM (active),inactive,inactive,inactive,inactive,inactive,–,–,–
CC(=O)OC/C=C(C)/C=C/C=C(C)/C=C/C1=C(C)CCCC1(C)C,–,inactive,inactive,inactive,inactive,inactive,inactive,inactive,inactive,inactive
C[C@]12C=CC(=O)C=C1CC[C@@H]1[C@@H]2C(=O)C[C@@]2(C)[C@H]1CC[C@]2(O)C(=O)CO,–,inactive,–,inactive,inactive,inactive,inactive,–,–,inactive
C1CNCCN1,–,inactive,inactive,inactive,inactive,inactive,inactive,inactive,inactive,inactive
N[C@@H](Cc1c[nH]c2ccc(O)cc12)C(=O)O,–,inactive,inactive,inactive,inactive,inactive,inactive,inactive,inactive,–
Cc1cccc2ccccc12,–,inactive,inactive,inactive,inactive,inactive,inactive,inactive,inactive,–
CCCCCCCCOc1ccc(C(=O)c2ccccc2)c(O)c1,–,inactive,inactive,inactive,inactive,inactive,inactive,inactive,inactive,inactive
COc1cc2c(c(OC)c1OC)-c1ccc(OC)c(=O)cc1[C@@H](NC(C)=O)CC2,–,inactive,–,–,inactive,inactive,inactive,–,–,–
O=c1c(-c2ccc(O)cc2)coc2cc(O)cc(O)c12,–,inactive,23.9 µM (active) and 17.2 µM (active) and 13.3 µM (active),inactive,inactive,inactive,inactive,–,–,–
Nc1ccc(N=Nc2ccccc2)c(N)n1,–,inactive,43.3 µM (active),inactive,inactive,inactive,inactive,inactive,inactive,–
CC(=O)/C=C/C1=C(C)CCCC1(C)C,–,inactive,inactive,inactive,inactive,inactive,inactive,inactive,inactive,–
C/C=C/c1ccc(O)c(OC)c1,–,inactive,inactive,inactive,inactive,inactive,inactive,inactive,inactive,–
